From PubChem BioAssay AID1159580 (chemical genetic matrix, 2015)
Hit rate of the full screen: of about 5,500 compounds, about 2,000 (36%) were called active. Roughly 18% stayed inconclusive and do not appear here. Rule as the data show it: active = normalized growth mostly below about 0.91 (no sharp cut-off); inconclusive = no clear call, values can overlap the other calls; inactive = mostly above about 0.92. The list shows a part of the results.

Experiment: chemical genetic growth profiling, strain panel (AID 1159580);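 also: tested at 20 µM; growth read once vehicle control cultures reached saturation at 30 °C; 1 = growth at the plate median or of vehicle wells; lower values mean less growth of the strain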
Conditions: S. cerevisiae deletion strains, growth OD
[1] = locus YAL013W, strain DEP1, active compounds read low
[2] = locus YBR229C, strain ROT2, active compounds read low
[3] = locus YCL061C, strain MRC1, active compounds read low
[4] = locus YDL101C, strain DUN1, active compounds read low
[5] = locus YDL134C, strain PPH21, active compounds read low
[6] = locus YDR150W, strain NUM1, active compounds read low
[7] = locus YEL061C, strain CIN8, active compounds read low
[8] = locus YGR078C, strain PAC10, active compounds read low
[9] = locus YHR030C, strain SLT2, active compounds read low
[10] = locus YHR087W, strain rtc3, active compounds read low
[11] = locus YJL187C, strain SWE1, active compounds read low
[12] = locus YJR043C, strain POL32, active compounds read low
[13] = locus YJR075W, strain HOC1, active compounds read low
[14] = locus YKL190W, strain CNB1, active compounds read low
[15] = locus YLR039C, strain RIC1, active compounds read low
[16] = locus YLR058C, strain SHM2 (second series), active compounds read low
[17] = locus YLR085C, strain ARP6, active compounds read low
[18] = locus YLR262C, strain YPT6, active compounds read low
[19] = locus YML094W, strain GIM5, active compounds read low
[20] = locus YMR219W, strain ESC1, active compounds read low
[21] = locus YMR263W, strain SAP30, active compounds read low
[22] = locus YNL153C, strain GIM3, active compounds read low
[23] = locus YNL298W, strain CLA4 (second series), active compounds read low
[24] = locus YNL322C, strain KRE1, active compounds read low
[25] = locus YNR030W, strain Alg12, active compounds read low
[26] = locus YPL055C, strain LGE1, active compounds read low
[27] = locus YPL241C, strain CIN2, active compounds read low
[28] = locus YPR135W, strain CTF4, active compounds read low
[29] = locus YMR307W, strain GAS1, active compounds read low
[30] = locus YNL128W, strain TEP1, active compounds read low

Measured: normalized growth

S=C1NCN(CCN2CCCC2)CN1
inactive: [1] 1 | [2] 0.996 | [3] 0.988 | [4] 0.984 | [5] 0.975 | [6] 0.96 | [7] 1.03 | [8] 0.997 | [9] 1.04 | [10] 1.04 | [11] 1.01 | [12] 0.986 | [13] 0.997 | [14] 0.977 | [15] 0.991 | [16] 1.01 | [17] 0.98 | [18] 0.972 | [19] 1 | [20] 1.01 | [21] 1 | [22] 0.993 | [23] 0.987 | [24] 0.995 | [25] 0.994 | [26] 1.01 | [27] 0.973 | [28] 0.962

Cn1c2c(c(=O)n(C)c1=O)CN(CCCCCCO)CN2
inactive: [1] 1 | [2] 1.01 | [3] 1.01 | [4] 1 | [5] 1.02 | [6] 0.982 | [7] 1.01 | [8] 0.999 | [9] 1.07 | [10] 1 | [12] 0.99 | [13] 1.01 | [14] 0.994 | [15] 1.02 | [16] 1 | [17] 1.1 | [18] 1.03 | [19] 1.05 | [20] 1 | [21] 1 | [29] 1.04 | [30] 1.01 | [22] 0.999 | [23] 1.1 | [24] 0.998 | [25] 1.04 | [26] 1.02 | [27] 1.05 | [28] 1.02

CCCCCCCCCCCCN1CNC(=S)NC1
active: [1] 0.804 | [2] 0.81 | [3] 0.68 | [4] 0.652 | [5] 0.451 | [7] 0.441 | [8] 0.813 | [9] 0.291 | [10] 0.767 | [11] 0.688 | [12] 0.727 | [13] 0.858 | [14] 0.515 | [17] 0.141 | [19] 0.513 | [20] 0.786 | [21] 0.782 | [22] 0.801 | [23] 0.325 | [25] 0.419 | locus YOL006C, strain TOP1, active compounds read low 0.123 | [26] 0.541 | [27] 0.484 | [28] 0.382
inactive: [6] 0.846 | [15] 0.985 | [16] 0.988 | [18] 1.01 | [24] 0.956

Cc1ccc(C(=O)Nc2ccc(S(=O)(=O)O)c3cc(S(=O)(=O)O)cc(S(=O)(=O)O)c23)cc1NC(=O)c1cccc(NC(=O)Nc2cccc(C(=O)Nc3cc(C(=O)Nc4ccc(S(=O)(=O)O)c5cc(S(=O)(=O)O)cc(S(=O)(=O)O)c45)ccc3C)c2)c1
inactive: [1] 1.03 | locus YAL021C, strain ccr4, active compounds read low 1.03 | locus YAL026C, strain drs2, active compounds read low 1 | locus YAL030W, strain snc1, active compounds read low 1.01 | locus YAL040C, strain CLN3, active compounds read low 0.968 | locus YBL061C, strain skt5, active compounds read low 1.01 | locus YBR009C, strain hhf1, active compounds read low 0.98 | locus YBR023C, strain chs3, active compounds read low 1.04 | locus YBR171W, strain sec66, active compounds read low 1.03 | locus YBR231C, strain swc5, active compounds read low 1.02 | locus YBR279W, strain paf1, active compounds read low 1.02 | locus YCL011C, strain gbp2, active compounds read low 1.02 | locus YCL016C, strain dcc1, active compounds read low 1.03 | locus YCL061C, strain MRC1 (second series), active compounds read low 1 | [3] 1.03 | locus YCL069W, strain vba3, active compounds read low 1.01 | locus YCR088W, strain abp1, active compounds read low 1.01 | locus YDL005C, strain med2, active compounds read low 1.02 | locus YDL040C, strain nat1, active compounds read low 1.01 | locus YDR001C, strain nth1, active compounds read low 1.01 | locus YDR069C, strain doa4, active compounds read low 1.02 | locus YDR137W, strain rgp1, active compounds read low 1.05 | [6] 0.998 | locus YDR159W, strain sac3, active compounds read low 1 | locus YDR195W, strain ref2 1.02 | locus YDR297W, strain sur2, active compounds read low 1.01 | locus YDR334W, strain swr1, active compounds read low 1.03 | locus YDR335W, strain msn5, active compounds read low 1.02 | locus YDR363W, strain ESC2, active compounds read low 1.01 | locus YDR392W, strain spt3, active compounds read low 0.975 | locus YEL003W, strain gim4, active compounds read low 1.01 | locus YEL037C, strain rad23, active compounds read low 1.01 | locus YEL061C, strain CIN8 (second series), active compounds read low 1.01 | locus YER002W, strain NOP16, active compounds read low 1.03 | locus YER015W, strain faa2, active compounds read low 0.999 | locus YER016W, strain bim1, active compounds read low 1.01 | locus YER111C, strain swi4, active compounds read low 1.03 | locus YER155C, strain BEM2 (second series), active compounds read low 1.03 | locus YFR010W, strain ubp6, active compounds read low 1.01 | locus YGL167C, strain pmr1, active compounds read low 1.01 | locus YGL173C, strain kem1, active compounds read low 1.02 | locus YGL227W, strain vid30, active compounds read low 1.03 | locus YGL240W, strain doc1, active compounds read low 1.04 | locus YGL253W, strain hxk2, active compounds read low 1.03 | locus YGR229C, strain SMI1, active compounds read low 1.04 | locus YHR013C, strain ard1, active compounds read low 1.05 | locus YHR027C, strain rpn1, active compounds read low 1.03 | [9] 1.11 | locus YHR079C, strain IRE1, active compounds read low 1.1 | locus YHR142W, strain chs7, active compounds read low 1.04 | locus YJL092W, strain hpr5, active compounds read low 1.02 | locus YJL095W, strain BCK1 (second series), active compounds read low 1.01 | locus YJL095W, strain BCK1, active compounds read low 1.09 | locus YJL115W, strain asf1, active compounds read low 1.03 | locus YJL129C, strain trk1, active compounds read low 1.07 | locus YJL154C, strain vps35, active compounds read low 1.03 | locus YJL164C, strain tpk1, active compounds read low 1 | locus YJL166W, strain qcr8, active compounds read low 1.03 | [11] 1.02 | locus YJR066W, strain TOR1, active compounds read low 0.998 | [13] 1.01 | locus YKL160W, strain elf1, active compounds read low 1.05 | locus YKR026C, strain gcn3, active compounds read low 1.02 | locus YKR091W, strain srl3, active compounds read low 1.01 | locus YLL001W, strain dnm1, active compounds read low 1.07 | locus YLL026W, active compounds read low 1.01 | locus YLL041C, strain sdh2, active compounds read low 1.02 | locus YLR027C, strain aat2, active compounds read low 1.02 | locus YLR113W, strain HOG1, active compounds read low 1.12 | locus YLR221C, strain rsa3, active compounds read low 1.03 | locus YLR258W, strain gsy2, active compounds read low 1 | locus YLR262C, strain YPT6 (second series), active compounds read low 1.04 | locus YLR320W, strain mms22, active compounds read low 1.07 | locus YLR342W, strain FKS1, active compounds read low 1.02 | locus YLR357W, strain rsc2, active compounds read low 1.03 | locus YLR370C, strain arc18, active compounds read low 1.03 | locus YLR384C, strain iki3, active compounds read low 1.01 | locus YML120C, strain ndi1, active compounds read low 1.04 | locus YMR058W, strain fet3, active compounds read low 1.03 | locus YMR125W, strain sto1, active compounds read low 1.06 | locus YMR129W, active compounds read low 1.01 | locus YMR205C, strain PFK2, active compounds read low 1.06 | locus YMR231W, strain pep5, active compounds read low 1.01 | [29] 0.993 | locus YNL071W, strain lat1, active compounds read low 1.02 | [30] 1.01 | locus YNL175C, strain NOP13, active compounds read low 1.02 | locus YNL183C, strain NPR1, active compounds read low 1 | locus YNL197C, strain WHI3, active compounds read low 1 | locus YNL209W, strain ssb2, active compounds read low 1.02 | locus YNL224C, strain SQS1, active compounds read low 1.02 | locus YNL248C, strain rpa49, active compounds read low 1.06 | locus YNL322C, strain KRE1 (second series), active compounds read low 1.03 | [24] 1.04 | locus YNR049C, strain mso1, active compounds read low 1.01 | locus YOR001W, strain rrp6, active compounds read low 0.967 | locus YOR070C, strain gyp1, active compounds read low 1.02 | locus YOR080W, strain dia2, active compounds read low 1.01 | locus YOR083W, strain WHI5 (second series), active compounds read low 0.997 | locus YOR083W, strain WHI5, active compounds read low 1.04 | locus YOR106W, strain vam3, active compounds read low 1.05 | locus YOR231W, strain MKK1, active compounds read low 1.11 | locus YOR265W, strain rbl2, active compounds read low 1.01 | locus YOR270C, strain vph1, active compounds read low 1.11 | locus YOR290C, strain snf2, active compounds read low 1.06 | locus YPL051W, strain arl3, active compounds read low 1.05 | [26] 1.02 | locus YPL078C, strain atp4, active compounds read low 1.06 | locus YPL106C, strain sse1, active compounds read low 1.01 | locus YPL240C, strain hsp82, active compounds read low 1.01 | [27] 1 | locus YPL256C, strain CLN2, active compounds read low 1.14

CSc1c(-c2ccccc2)c(N)nn1S(=O)(=O)c1ccccc1
active: [11] 0.0597
inactive: [1] 0.99 | [2] 0.982 | [3] 0.993 | [4] 0.978 | [5] 0.998 | [6] 0.979 | [7] 0.967 | [8] 0.98 | [9] 0.913 | [10] 0.973 | [12] 1.01 | [13] 0.971 | [15] 0.836 | [16] 0.996 | [17] 0.849 | [18] 0.901 | [19] 0.944 | [20] 1 | [21] 0.983 | [29] 0.815 | [30] 0.97 | [22] 1 | [23] 0.907 | [24] 0.987 | [25] 0.951 | [26] 0.994 | [27] 0.943 | [28] 0.945
